# Assay results reported in PMC7862700, “An all-to-all approach to the identification of sequence-specific readers for epigenetic DNA modifications on cytosine”.
# What was measured:
# Experiment in all cases: DAPPL (digital affinity profiling via proximity ligation, sequencing); 10 mM Tris-HCl pH 7.5, 50 mM NaCl, 1 mM DTT, 4% glycerol, room temperature, 30 min; GST-TFs on glutathione beads, 16-mer random dsDNA library, 0.1% formaldehyde crosslink after washing; high values mean tight binding
# Settings in all cases: protein: recombinant; tags: N-terminal GST; dsDNA, one strand shown
# [1] = molecular target: T1, FLI1 (Homo sapiens, UniProt Q01543 1-452)
# T1 sequence: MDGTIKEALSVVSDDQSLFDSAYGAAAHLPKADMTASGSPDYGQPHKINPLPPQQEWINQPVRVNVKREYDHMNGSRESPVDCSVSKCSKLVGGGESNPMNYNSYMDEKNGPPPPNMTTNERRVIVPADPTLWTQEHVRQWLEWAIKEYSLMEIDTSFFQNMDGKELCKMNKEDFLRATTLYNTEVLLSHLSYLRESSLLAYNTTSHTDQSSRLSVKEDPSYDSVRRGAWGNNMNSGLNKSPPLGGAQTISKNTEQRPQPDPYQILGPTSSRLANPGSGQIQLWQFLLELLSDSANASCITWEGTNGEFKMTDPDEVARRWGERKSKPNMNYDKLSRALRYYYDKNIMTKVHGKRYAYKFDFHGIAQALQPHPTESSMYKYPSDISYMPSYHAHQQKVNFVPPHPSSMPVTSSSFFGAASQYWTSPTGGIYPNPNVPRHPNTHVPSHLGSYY
# Summary of the method: (§1)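 Human transcription factors carrying a GST fusion were produced in yeast, bound to glutathione beads, tagged with DNA barcodes and pooled together with a tag-only sample. Each pool was held with 200 nmole of a random double-stranded 16-mer DNA library in Tris/NaCl/DTT/glycerol buffer for 30 min at room temperature, then washed, crosslinked in 0.1% formaldehyde, proximity-ligated with BsaI/T4 ligase (1 h, 37 °C), PCR-amplified and sequenced on an Illumina NextSeq500. Binding signal is the read frequency of each hexamer for a given factor divided by its frequency in the tag-only sample.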
# [2] = molecular target: T2, ELK1 (Homo sapiens, UniProt P19419 1-428)
# T2 sequence: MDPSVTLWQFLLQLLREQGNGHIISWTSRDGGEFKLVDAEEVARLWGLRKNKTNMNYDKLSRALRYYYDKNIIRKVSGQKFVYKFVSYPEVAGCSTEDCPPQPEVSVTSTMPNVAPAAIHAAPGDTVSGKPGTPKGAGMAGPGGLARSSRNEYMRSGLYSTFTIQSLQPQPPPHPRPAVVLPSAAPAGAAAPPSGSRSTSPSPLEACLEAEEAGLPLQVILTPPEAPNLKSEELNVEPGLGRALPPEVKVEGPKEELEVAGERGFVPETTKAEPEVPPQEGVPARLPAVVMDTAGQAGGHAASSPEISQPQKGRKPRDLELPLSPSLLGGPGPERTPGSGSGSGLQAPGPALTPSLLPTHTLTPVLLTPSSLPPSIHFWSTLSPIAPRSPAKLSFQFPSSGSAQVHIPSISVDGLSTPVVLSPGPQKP
# Summary of the method: as §1
# [3] = molecular target: T3, GABPA (Homo sapiens, UniProt Q06546 1-454)
# T3 sequence: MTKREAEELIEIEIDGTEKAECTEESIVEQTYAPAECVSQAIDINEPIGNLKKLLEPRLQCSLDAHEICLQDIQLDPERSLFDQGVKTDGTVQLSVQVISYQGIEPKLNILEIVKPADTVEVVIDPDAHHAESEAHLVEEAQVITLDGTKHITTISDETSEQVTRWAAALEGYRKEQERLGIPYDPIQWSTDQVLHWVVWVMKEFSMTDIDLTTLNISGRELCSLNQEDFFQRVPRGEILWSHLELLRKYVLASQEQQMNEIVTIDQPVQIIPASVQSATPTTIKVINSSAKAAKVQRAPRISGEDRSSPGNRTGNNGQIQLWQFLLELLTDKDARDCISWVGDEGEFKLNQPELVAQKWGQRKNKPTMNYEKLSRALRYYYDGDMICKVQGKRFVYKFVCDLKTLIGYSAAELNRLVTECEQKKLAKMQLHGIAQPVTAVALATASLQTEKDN
# Summary of the method: as §1
# [4] = molecular target: T4, ERG (Homo sapiens, UniProt P11308 1-479)
# T4 sequence: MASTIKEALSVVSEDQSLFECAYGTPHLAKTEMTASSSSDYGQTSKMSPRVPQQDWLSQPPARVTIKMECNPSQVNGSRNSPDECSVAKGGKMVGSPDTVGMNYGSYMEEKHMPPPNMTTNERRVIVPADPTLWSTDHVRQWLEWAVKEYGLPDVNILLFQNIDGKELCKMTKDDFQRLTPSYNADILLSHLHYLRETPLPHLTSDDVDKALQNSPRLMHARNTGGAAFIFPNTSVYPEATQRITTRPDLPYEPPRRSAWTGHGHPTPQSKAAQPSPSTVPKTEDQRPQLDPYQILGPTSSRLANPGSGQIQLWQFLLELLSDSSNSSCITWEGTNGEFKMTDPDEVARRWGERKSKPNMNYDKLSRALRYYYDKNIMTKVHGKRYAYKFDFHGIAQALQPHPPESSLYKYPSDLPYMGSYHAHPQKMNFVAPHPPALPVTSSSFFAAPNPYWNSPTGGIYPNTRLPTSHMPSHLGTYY
# Summary of the method: as §1
# [5] = molecular target: ELF1 (Homo sapiens, UniProt P32519 1-619)
# Summary of the method: as §1
# [6] = molecular target: T5, EHF (Homo sapiens, UniProt Q9NZC4 1-300)
# T5 sequence: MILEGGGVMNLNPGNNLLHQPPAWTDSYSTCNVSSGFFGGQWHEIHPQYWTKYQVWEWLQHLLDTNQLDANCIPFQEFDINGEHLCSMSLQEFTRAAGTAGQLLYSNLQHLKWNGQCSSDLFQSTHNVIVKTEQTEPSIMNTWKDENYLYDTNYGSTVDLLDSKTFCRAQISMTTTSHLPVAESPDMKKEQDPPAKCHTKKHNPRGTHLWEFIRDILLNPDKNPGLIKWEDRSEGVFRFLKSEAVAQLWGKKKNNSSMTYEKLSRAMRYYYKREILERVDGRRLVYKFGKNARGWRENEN
# Summary of the method: as §1
# [7] = molecular target: SPIB (Homo sapiens, UniProt Q01892 1-262)
# Summary of the method: as §1
# [8] = molecular target: T6, ELK3 (Homo sapiens, UniProt P41970 1-407)
# T6 sequence: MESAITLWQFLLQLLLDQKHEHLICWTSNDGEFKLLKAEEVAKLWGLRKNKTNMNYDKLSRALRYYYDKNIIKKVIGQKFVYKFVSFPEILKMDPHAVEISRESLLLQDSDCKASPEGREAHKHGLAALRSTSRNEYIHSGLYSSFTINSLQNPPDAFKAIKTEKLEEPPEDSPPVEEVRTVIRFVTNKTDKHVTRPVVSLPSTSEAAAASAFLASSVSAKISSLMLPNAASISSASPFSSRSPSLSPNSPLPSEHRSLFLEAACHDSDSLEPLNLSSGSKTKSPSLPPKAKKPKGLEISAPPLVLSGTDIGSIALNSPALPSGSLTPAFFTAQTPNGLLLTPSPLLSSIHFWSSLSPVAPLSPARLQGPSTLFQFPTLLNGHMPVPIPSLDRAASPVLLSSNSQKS
# Summary of the method: as §1
# [9] = molecular target: T7, FEV (Homo sapiens, UniProt Q99581 1-238)
# T7 sequence: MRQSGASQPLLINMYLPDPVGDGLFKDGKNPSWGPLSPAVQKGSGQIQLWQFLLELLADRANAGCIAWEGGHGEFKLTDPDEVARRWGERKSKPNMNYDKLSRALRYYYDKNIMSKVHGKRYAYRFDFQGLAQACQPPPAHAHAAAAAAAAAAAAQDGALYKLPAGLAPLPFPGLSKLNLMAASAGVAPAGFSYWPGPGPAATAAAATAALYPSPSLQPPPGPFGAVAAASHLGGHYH
# Summary of the method: as §1
# [10] = molecular target: ETV5 (Homo sapiens, UniProt P41161 1-510)
# Summary of the method: as §1
# [11] = molecular target: T8, SPIC (Homo sapiens, UniProt Q8N5J4 1-248)
# T8 sequence: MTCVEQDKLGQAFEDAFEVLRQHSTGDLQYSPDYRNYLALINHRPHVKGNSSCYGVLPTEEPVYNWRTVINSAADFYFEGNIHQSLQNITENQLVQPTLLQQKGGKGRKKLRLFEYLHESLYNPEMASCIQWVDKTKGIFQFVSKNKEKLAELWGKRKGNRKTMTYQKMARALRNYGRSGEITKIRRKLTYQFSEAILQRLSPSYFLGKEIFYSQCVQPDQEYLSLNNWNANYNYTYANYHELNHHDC
# Summary of the method: as §1
# [12] = molecular target: ELF4 (Homo sapiens, UniProt Q99607 1-663)
# Summary of the method: as §1
# [13] = molecular target: T9, ELK4 (Homo sapiens, UniProt P28324-2 1-405)
# T9 sequence: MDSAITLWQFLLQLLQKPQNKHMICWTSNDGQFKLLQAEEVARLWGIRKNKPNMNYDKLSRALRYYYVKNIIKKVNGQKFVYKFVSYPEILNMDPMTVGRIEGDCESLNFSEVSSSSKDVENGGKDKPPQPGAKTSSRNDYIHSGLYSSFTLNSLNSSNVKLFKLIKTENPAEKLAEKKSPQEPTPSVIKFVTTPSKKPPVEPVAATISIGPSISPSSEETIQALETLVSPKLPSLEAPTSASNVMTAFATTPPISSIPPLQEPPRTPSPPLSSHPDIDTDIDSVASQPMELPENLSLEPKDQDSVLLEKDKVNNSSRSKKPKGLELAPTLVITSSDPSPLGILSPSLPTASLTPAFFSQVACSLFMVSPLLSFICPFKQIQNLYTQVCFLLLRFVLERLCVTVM
# Summary of the method: as §1
# [14] = molecular target: T10, ELF3 (Homo sapiens, UniProt P78545 1-371)
# T10 sequence: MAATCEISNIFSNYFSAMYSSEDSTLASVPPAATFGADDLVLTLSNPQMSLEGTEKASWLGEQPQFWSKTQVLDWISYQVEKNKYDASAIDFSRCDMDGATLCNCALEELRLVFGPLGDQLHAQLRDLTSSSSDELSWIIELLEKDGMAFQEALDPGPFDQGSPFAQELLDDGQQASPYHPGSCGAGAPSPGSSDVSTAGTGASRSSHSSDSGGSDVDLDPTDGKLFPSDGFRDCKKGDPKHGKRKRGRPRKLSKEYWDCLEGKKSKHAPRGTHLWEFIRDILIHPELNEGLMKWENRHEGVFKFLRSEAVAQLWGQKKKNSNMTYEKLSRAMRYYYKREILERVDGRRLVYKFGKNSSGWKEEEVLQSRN
# Summary of the method: as §1
# [15] = molecular target: CRX (Homo sapiens, UniProt O43186 1-299)
# Summary of the method: as §1
# [16] = molecular target: ETV1 (Homo sapiens, UniProt P50549 1-477)
# Summary of the method: as §1
# [17] = molecular target: SPI1 (Homo sapiens, UniProt P17947 1-270)
# Summary of the method: as §1
# [18] = molecular target: T11, ETV2 (Homo sapiens, UniProt O00321 1-342)
# T11 sequence: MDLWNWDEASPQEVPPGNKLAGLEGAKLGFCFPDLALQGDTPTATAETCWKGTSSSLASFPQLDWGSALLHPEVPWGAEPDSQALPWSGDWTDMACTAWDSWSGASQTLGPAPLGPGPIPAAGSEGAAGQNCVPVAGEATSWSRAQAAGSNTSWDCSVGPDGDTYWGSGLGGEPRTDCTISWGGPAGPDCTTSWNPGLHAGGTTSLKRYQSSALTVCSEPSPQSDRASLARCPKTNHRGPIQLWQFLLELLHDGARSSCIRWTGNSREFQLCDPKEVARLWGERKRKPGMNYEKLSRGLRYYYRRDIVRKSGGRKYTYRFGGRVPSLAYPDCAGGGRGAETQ
# Summary of the method: as §1
# ETV5, sequence (P41161 whole entry): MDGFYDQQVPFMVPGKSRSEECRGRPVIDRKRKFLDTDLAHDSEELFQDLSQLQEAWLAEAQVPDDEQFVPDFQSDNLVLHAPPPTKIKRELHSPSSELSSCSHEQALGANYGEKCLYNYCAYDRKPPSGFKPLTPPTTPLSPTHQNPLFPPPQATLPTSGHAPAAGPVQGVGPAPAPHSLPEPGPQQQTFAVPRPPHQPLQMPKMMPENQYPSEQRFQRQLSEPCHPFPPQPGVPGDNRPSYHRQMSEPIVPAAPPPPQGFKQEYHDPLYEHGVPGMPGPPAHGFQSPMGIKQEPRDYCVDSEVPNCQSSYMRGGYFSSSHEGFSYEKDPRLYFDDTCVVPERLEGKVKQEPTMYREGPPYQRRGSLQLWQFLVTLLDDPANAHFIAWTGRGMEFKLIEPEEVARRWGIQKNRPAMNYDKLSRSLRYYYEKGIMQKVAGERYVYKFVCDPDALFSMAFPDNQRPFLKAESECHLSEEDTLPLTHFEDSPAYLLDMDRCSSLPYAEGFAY
# ETV1, sequence (P50549 whole entry): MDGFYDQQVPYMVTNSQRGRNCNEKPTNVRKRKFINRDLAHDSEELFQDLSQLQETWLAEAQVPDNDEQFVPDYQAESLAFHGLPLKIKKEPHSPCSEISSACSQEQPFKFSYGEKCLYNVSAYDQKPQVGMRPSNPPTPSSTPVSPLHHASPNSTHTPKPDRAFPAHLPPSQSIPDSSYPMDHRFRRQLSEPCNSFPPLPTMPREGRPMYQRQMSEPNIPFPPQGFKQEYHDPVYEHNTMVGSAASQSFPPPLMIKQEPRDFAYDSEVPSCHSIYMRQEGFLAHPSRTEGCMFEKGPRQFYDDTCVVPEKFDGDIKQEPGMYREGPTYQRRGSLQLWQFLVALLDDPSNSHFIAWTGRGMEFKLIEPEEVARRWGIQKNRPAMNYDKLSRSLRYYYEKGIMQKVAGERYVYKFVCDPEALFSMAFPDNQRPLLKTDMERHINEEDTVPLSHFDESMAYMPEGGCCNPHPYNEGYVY
# ELF4, sequence (Q99607 whole entry): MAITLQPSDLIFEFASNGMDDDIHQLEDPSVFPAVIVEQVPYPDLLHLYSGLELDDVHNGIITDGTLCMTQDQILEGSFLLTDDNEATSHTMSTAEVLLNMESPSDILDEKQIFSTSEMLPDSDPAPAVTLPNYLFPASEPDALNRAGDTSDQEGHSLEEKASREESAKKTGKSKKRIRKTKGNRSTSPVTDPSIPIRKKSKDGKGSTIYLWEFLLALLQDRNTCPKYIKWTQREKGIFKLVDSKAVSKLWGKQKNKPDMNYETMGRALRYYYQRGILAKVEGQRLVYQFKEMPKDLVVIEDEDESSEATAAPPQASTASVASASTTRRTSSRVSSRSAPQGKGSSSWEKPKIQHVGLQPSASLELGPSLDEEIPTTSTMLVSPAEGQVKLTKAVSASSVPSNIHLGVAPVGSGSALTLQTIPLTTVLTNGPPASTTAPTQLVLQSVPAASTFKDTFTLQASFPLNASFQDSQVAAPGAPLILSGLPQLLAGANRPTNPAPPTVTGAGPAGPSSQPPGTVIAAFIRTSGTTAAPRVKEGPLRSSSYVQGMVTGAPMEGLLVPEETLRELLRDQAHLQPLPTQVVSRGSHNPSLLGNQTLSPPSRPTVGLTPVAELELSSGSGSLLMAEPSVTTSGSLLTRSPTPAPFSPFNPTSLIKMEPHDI
# SPIB, sequence (Q01892 whole entry): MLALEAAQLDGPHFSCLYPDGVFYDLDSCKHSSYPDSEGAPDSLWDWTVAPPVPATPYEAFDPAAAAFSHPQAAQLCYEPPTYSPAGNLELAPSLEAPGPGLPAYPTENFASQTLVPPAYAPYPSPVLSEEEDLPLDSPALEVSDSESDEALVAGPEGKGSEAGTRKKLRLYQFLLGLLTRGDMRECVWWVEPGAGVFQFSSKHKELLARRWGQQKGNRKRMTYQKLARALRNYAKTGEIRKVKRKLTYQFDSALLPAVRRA
# ELF1, sequence (P32519 whole entry): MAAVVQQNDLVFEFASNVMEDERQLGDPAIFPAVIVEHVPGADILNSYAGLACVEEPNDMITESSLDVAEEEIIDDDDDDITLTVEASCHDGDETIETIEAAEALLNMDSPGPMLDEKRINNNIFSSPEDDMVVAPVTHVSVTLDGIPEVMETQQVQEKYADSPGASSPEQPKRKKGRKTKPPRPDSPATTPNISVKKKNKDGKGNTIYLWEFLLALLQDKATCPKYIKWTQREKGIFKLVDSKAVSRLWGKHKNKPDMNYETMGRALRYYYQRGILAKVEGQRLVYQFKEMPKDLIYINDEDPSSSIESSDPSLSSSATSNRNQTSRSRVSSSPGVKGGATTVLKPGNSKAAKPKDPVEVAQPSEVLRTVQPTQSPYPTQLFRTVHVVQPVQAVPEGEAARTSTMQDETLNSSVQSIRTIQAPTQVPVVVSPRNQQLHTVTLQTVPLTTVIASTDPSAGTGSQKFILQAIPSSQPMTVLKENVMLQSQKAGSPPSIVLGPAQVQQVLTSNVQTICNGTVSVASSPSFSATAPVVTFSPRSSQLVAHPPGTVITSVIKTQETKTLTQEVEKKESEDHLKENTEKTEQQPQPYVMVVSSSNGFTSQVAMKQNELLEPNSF
# CRX, sequence (O43186 whole entry): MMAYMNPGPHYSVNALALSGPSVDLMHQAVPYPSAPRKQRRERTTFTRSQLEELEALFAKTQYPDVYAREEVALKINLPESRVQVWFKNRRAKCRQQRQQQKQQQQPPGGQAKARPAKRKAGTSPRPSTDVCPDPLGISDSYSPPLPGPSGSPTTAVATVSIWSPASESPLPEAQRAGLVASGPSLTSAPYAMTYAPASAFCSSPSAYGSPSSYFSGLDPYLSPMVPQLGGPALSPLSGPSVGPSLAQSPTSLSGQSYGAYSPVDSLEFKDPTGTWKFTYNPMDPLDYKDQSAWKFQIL
Sequence,binding signal [1],binding signal [2],binding signal [3],binding signal [4],binding signal [5],binding signal [6],binding signal [7],binding signal [8],binding signal [9],binding signal [10],binding signal [11],binding signal [12],binding signal [13],binding signal [14],binding signal [15],binding signal [16],binding signal [17],binding signal [18]
GGGCTA,"1.1 fold enrichment (6-mer frequency, TF over GST control)","1.05 fold enrichment (6-mer frequency, TF over GST control)","1.08 fold enrichment (6-mer frequency, TF over GST control)","1.16 fold enrichment (6-mer frequency, TF over GST control)","1.16 fold enrichment (6-mer frequency, TF over GST control)","1.18 fold enrichment (6-mer frequency, TF over GST control)","1.15 fold enrichment (6-mer frequency, TF over GST control)","1.06 fold enrichment (6-mer frequency, TF over GST control)","1.04 fold enrichment (6-mer frequency, TF over GST control)","1.06 fold enrichment (6-mer frequency, TF over GST control)","1.23 fold enrichment (6-mer frequency, TF over GST control)","1.17 fold enrichment (6-mer frequency, TF over GST control)","1.29 fold enrichment (6-mer frequency, TF over GST control)","1 fold enrichment (6-mer frequency, TF over GST control)","1.15 fold enrichment (6-mer frequency, TF over GST control)","1.11 fold enrichment (6-mer frequency, TF over GST control)",–,–
CAACCA,"1.15 fold enrichment (6-mer frequency, TF over GST control)","1.15 fold enrichment (6-mer frequency, TF over GST control)","1.12 fold enrichment (6-mer frequency, TF over GST control)","1.03 fold enrichment (6-mer frequency, TF over GST control)","1.15 fold enrichment (6-mer frequency, TF over GST control)","1.13 fold enrichment (6-mer frequency, TF over GST control)","1.06 fold enrichment (6-mer frequency, TF over GST control)","1.18 fold enrichment (6-mer frequency, TF over GST control)","1.12 fold enrichment (6-mer frequency, TF over GST control)","1.13 fold enrichment (6-mer frequency, TF over GST control)","1.02 fold enrichment (6-mer frequency, TF over GST control)","1.11 fold enrichment (6-mer frequency, TF over GST control)","1.07 fold enrichment (6-mer frequency, TF over GST control)",–,–,"1.09 fold enrichment (6-mer frequency, TF over GST control)","1.11 fold enrichment (6-mer frequency, TF over GST control)","1.09 fold enrichment (6-mer frequency, TF over GST control)"
